# Hit rate of the full screen: of about 5,500 compounds, about 2,000 (36%) were called active. Not shown: some 18% with an inconclusive outcome. Some of the results follow. Values without a mark were called inactive. Rule as the data show it: active = normalized growth mostly below about 0.91 (no sharp cut-off); inconclusive = no clear call, values can overlap the other calls; inactive = mostly above about 0.92.
# Experiment: chemical genetic growth profiling, strain panel (AID 1159580);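 also: tested at 20 µM; growth read once vehicle control cultures reached saturation at 30 °C; 1 = growth at the plate median or of vehicle wells; lower values mean less growth of the strain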
# Details: S. cerevisiae deletion strains, growth OD
# [1] = locus YAL021C, strain ccr4, stronger effect = lower value
# [2] = locus YAL026C, strain drs2, stronger effect = lower value
# [3] = locus YAL030W, strain snc1, stronger effect = lower value
# [4] = locus YBL061C, strain skt5, stronger effect = lower value
# [5] = locus YBR009C, strain hhf1, stronger effect = lower value
# [6] = locus YBR023C, strain chs3, stronger effect = lower value
# [7] = locus YBR171W, strain sec66, stronger effect = lower value
# [8] = locus YBR231C, strain swc5, stronger effect = lower value
# [9] = locus YBR279W, strain paf1, stronger effect = lower value
# [10] = locus YCL011C, strain gbp2, stronger effect = lower value
# [11] = locus YCL016C, strain dcc1, stronger effect = lower value
# [12] = locus YCL069W, strain vba3, stronger effect = lower value
# [13] = locus YCR088W, strain abp1, stronger effect = lower value
# [14] = locus YDL005C, strain med2, stronger effect = lower value
# [15] = locus YDL040C, strain nat1, stronger effect = lower value
# [16] = locus YDR001C, strain nth1, stronger effect = lower value
# [17] = locus YDR069C, strain doa4, stronger effect = lower value
# [18] = locus YDR137W, strain rgp1, stronger effect = lower value
# [19] = locus YDR159W, strain sac3, stronger effect = lower value
# [20] = locus YDR297W, strain sur2, stronger effect = lower value
# [21] = locus YDR334W, strain swr1, stronger effect = lower value
# [22] = locus YDR335W, strain msn5, stronger effect = lower value
# [23] = locus YDR392W, strain spt3, stronger effect = lower value
# [24] = locus YEL003W, strain gim4, stronger effect = lower value
# [25] = locus YEL037C, strain rad23, stronger effect = lower value
# [26] = locus YEL061C, strain CIN8 (second series), stronger effect = lower value
# [27] = locus YER015W, strain faa2, stronger effect = lower value
# [28] = locus YER016W, strain bim1, stronger effect = lower value
# [29] = locus YER111C, strain swi4, stronger effect = lower value
# [30] = locus YER155C, strain BEM2 (second series), stronger effect = lower value
# [31] = locus YFR010W, strain ubp6, stronger effect = lower value
# [32] = locus YGL167C, strain pmr1, stronger effect = lower value
# [33] = locus YGL173C, strain kem1, stronger effect = lower value
# [34] = locus YGL227W, strain vid30, stronger effect = lower value
# [35] = locus YGL240W, strain doc1, stronger effect = lower value
# [36] = locus YGL253W, strain hxk2, stronger effect = lower value
# [37] = locus YHR013C, strain ard1, stronger effect = lower value
# [38] = locus YHR027C, strain rpn1, stronger effect = lower value
# [39] = locus YHR030C, strain SLT2, stronger effect = lower value
# [40] = locus YHR079C, strain IRE1, stronger effect = lower value
# [41] = locus YHR142W, strain chs7, stronger effect = lower value
# [42] = locus YJL092W, strain hpr5, stronger effect = lower value
# [43] = locus YJL095W, strain BCK1 (second series), stronger effect = lower value
# [44] = locus YJL095W, strain BCK1, stronger effect = lower value
# [45] = locus YJL115W, strain asf1, stronger effect = lower value
# [46] = locus YJL129C, strain trk1, stronger effect = lower value
# [47] = locus YJL154C, strain vps35, stronger effect = lower value
# [48] = locus YJL164C, strain tpk1, stronger effect = lower value
# [49] = locus YJL166W, strain qcr8, stronger effect = lower value
# [50] = locus YJL187C, strain SWE1, stronger effect = lower value
# [51] = locus YJR066W, strain TOR1, stronger effect = lower value
# [52] = locus YKL160W, strain elf1, stronger effect = lower value
# [53] = locus YKR026C, strain gcn3, stronger effect = lower value
# [54] = locus YKR091W, strain srl3, stronger effect = lower value
# [55] = locus YLL001W, strain dnm1, stronger effect = lower value
# [56] = locus YLL026W, stronger effect = lower value
# [57] = locus YLL041C, strain sdh2, stronger effect = lower value
# [58] = locus YLR027C, strain aat2, stronger effect = lower value
# [59] = locus YLR221C, strain rsa3, stronger effect = lower value
# [60] = locus YLR258W, strain gsy2, stronger effect = lower value
# [61] = locus YLR262C, strain YPT6 (second series), stronger effect = lower value
# [62] = locus YLR320W, strain mms22, stronger effect = lower value
# [63] = locus YLR342W, strain FKS1, stronger effect = lower value
# [64] = locus YLR357W, strain rsc2, stronger effect = lower value
# [65] = locus YLR370C, strain arc18, stronger effect = lower value
# [66] = locus YLR384C, strain iki3, stronger effect = lower value
# [67] = locus YML120C, strain ndi1, stronger effect = lower value
# [68] = locus YMR058W, strain fet3, stronger effect = lower value
# [69] = locus YMR125W, strain sto1, stronger effect = lower value
# [70] = locus YMR129W, stronger effect = lower value
# [71] = locus YMR205C, strain PFK2, stronger effect = lower value
# [72] = locus YMR231W, strain pep5, stronger effect = lower value
# [73] = locus YNL071W, strain lat1, stronger effect = lower value
# [74] = locus YNL183C, strain NPR1, stronger effect = lower value
# [75] = locus YNL209W, strain ssb2, stronger effect = lower value
# [76] = locus YNL248C, strain rpa49, stronger effect = lower value
# [77] = locus YNL322C, strain KRE1 (second series), stronger effect = lower value
# [78] = locus YNR049C, strain mso1, stronger effect = lower value
# [79] = locus YOR001W, strain rrp6, stronger effect = lower value
# [80] = locus YOR070C, strain gyp1, stronger effect = lower value
# [81] = locus YOR080W, strain dia2, stronger effect = lower value
# [82] = locus YOR083W, strain WHI5, stronger effect = lower value
# [83] = locus YOR106W, strain vam3, stronger effect = lower value
# [84] = locus YOR231W, strain MKK1, stronger effect = lower value
# [85] = locus YOR265W, strain rbl2, stronger effect = lower value
# [86] = locus YOR270C, strain vph1, stronger effect = lower value
# [87] = locus YOR290C, strain snf2, stronger effect = lower value
# [88] = locus YPL051W, strain arl3, stronger effect = lower value
# [89] = locus YPL078C, strain atp4, stronger effect = lower value
# [90] = locus YPL106C, strain sse1, stronger effect = lower value
# [91] = locus YPL240C, strain hsp82, stronger effect = lower value
# [92] = locus YPL256C, strain CLN2, stronger effect = lower value
smiles,measurement,setting,value
NCCC1CCCC(CCN)N1 (stereo not drawn),normalized growth,"locus YAL013W, strain DEP1, stronger effect = lower value",1.01
same,normalized growth,"locus YAL040C, strain CLN3, stronger effect = lower value",1.01
same,normalized growth,"locus YCL061C, strain MRC1 (second series), stronger effect = lower value",1.01
same,normalized growth,"locus YDR363W, strain ESC2, stronger effect = lower value",1.01
same,normalized growth,"locus YER002W, strain NOP16, stronger effect = lower value",0.995
same,normalized growth,"locus YGR078C, strain PAC10, stronger effect = lower value",1.02
same,normalized growth,"locus YGR229C, strain SMI1, stronger effect = lower value",1.01
same,normalized growth,"locus YJR075W, strain HOC1, stronger effect = lower value",1.01
same,normalized growth,"locus YNL153C, strain GIM3, stronger effect = lower value",1.01
same,normalized growth,"locus YNL175C, strain NOP13, stronger effect = lower value",1
same,normalized growth,"locus YNL197C, strain WHI3, stronger effect = lower value",1
same,normalized growth,"locus YNL224C, strain SQS1, stronger effect = lower value",1
same,normalized growth,"locus YOR083W, strain WHI5 (second series), stronger effect = lower value",1.01
same,normalized growth,"locus YPL055C, strain LGE1, stronger effect = lower value",1.02
same,normalized growth,"locus YPL241C, strain CIN2, stronger effect = lower value",1.01
COc1ccc2nc(S(=O)Cc3ncc(C)c(OC)c3C)[nH]c2c1 (stereo not drawn),normalized growth,[1],0.795 (active)
same,normalized growth,[2],1
same,normalized growth,[3],1.02
same,normalized growth,[4],1.01
same,normalized growth,[5],0.907 (active)
same,normalized growth,[6],0.957
same,normalized growth,[7],1.02
same,normalized growth,[8],0.953
same,normalized growth,[9],0.913 (active)
same,normalized growth,[10],1.01
same,normalized growth,[11],0.962
same,normalized growth,"locus YCL061C, strain MRC1, stronger effect = lower value",1.01
same,normalized growth,[12],1.02
same,normalized growth,[13],1.02
same,normalized growth,[14],1.02
same,normalized growth,[15],1.02
same,normalized growth,[16],1.02
same,normalized growth,[17],0.812 (active)
same,normalized growth,[18],0.907
same,normalized growth,[19],0.975
same,normalized growth,"locus YDR195W, strain ref2",1.02
same,normalized growth,[20],1.01
same,normalized growth,[21],1.01
same,normalized growth,[22],1
same,normalized growth,[23],0.556 (active)
same,normalized growth,[24],1.01
same,normalized growth,[25],1.02
same,normalized growth,[26],1.02
same,normalized growth,[27],0.987
same,normalized growth,[28],1.02
same,normalized growth,[29],1.02
same,normalized growth,[30],0.812 (active)
same,normalized growth,[31],0.999
same,normalized growth,[32],1.02
same,normalized growth,[33],1.01
same,normalized growth,[34],1.02
same,normalized growth,[35],0.934
same,normalized growth,[36],1.01
same,normalized growth,[37],0.753 (active)
same,normalized growth,[38],1.01
same,normalized growth,[39],0.791 (active)
same,normalized growth,[40],0.885
same,normalized growth,[41],1.01
same,normalized growth,[42],1.02
same,normalized growth,[43],1.02
same,normalized growth,[44],0.752 (active)
same,normalized growth,[45],1.02
same,normalized growth,[46],0.994
same,normalized growth,[47],1.02
same,normalized growth,[48],0.942
same,normalized growth,[49],0.911
same,normalized growth,[50],0.998
same,normalized growth,[51],0.879
same,normalized growth,[52],0.941
same,normalized growth,[53],1.01
same,normalized growth,[54],1.02
same,normalized growth,[55],1.01
same,normalized growth,[56],0.983
same,normalized growth,[57],1.02
same,normalized growth,[58],0.948
same,normalized growth,[59],0.904 (active)
same,normalized growth,[60],0.989
same,normalized growth,[61],0.857 (active)
same,normalized growth,[62],0.765 (active)
same,normalized growth,[63],1.01
same,normalized growth,[64],1
same,normalized growth,[65],1.02
same,normalized growth,[66],1.03
same,normalized growth,[67],0.975
same,normalized growth,[68],0.999
same,normalized growth,[69],1.01
same,normalized growth,[70],1.03
same,normalized growth,[71],0.915
same,normalized growth,[72],1.01
same,normalized growth,[73],0.702 (active)
same,normalized growth,[74],0.86
same,normalized growth,[75],0.98
same,normalized growth,[76],1.02
same,normalized growth,[77],1.03
same,normalized growth,[78],1.02
same,normalized growth,[79],0.996
same,normalized growth,[80],0.897 (active)
same,normalized growth,[81],1.01
same,normalized growth,[82],0.984
same,normalized growth,[83],0.857 (active)
same,normalized growth,[84],1.04
same,normalized growth,[85],0.995
same,normalized growth,[86],0.994
same,normalized growth,[87],0.991
same,normalized growth,[88],0.846 (active)
same,normalized growth,[89],0.989
same,normalized growth,[90],1
same,normalized growth,[91],1.01
same,normalized growth,[92],0.988
COc1ccnc(CS(=O)c2nc3ccc(OC(F)F)cc3[nH]2)c1OC (stereo not drawn),normalized growth,[1],0.993
same,normalized growth,[2],1.04
same,normalized growth,[3],1.02
same,normalized growth,[4],1.04
same,normalized growth,[5],0.991
same,normalized growth,[6],1.04
same,normalized growth,[7],1.03
same,normalized growth,[8],1.01
same,normalized growth,[9],1.04
same,normalized growth,[10],1.02
same,normalized growth,[11],1.03
same,normalized growth,[12],1.02
same,normalized growth,[13],1.03
same,normalized growth,[14],1.02
same,normalized growth,[15],1.03
same,normalized growth,[16],1.02
same,normalized growth,[17],1.02
same,normalized growth,[18],1.05
same,normalized growth,[19],0.94
same,normalized growth,"locus YDR195W, strain ref2",1.01
same,normalized growth,[20],1.02
same,normalized growth,[21],1.03
same,normalized growth,[22],1.05
same,normalized growth,[23],0.925
same,normalized growth,[24],1.02
same,normalized growth,[25],1.03
same,normalized growth,[26],1.02
same,normalized growth,[27],1.03
same,normalized growth,[28],1.04
same,normalized growth,[29],1.05
same,normalized growth,[30],0.917
same,normalized growth,[31],1.01
same,normalized growth,[32],1.02
same,normalized growth,[33],0.989
same,normalized growth,[34],1.03
same,normalized growth,[35],0.977
same,normalized growth,[36],1.05
same,normalized growth,[37],1.05
same,normalized growth,[38],0.989
same,normalized growth,[39],0.864
same,normalized growth,[40],0.946
same,normalized growth,[41],1.05
same,normalized growth,[42],1.01
same,normalized growth,[43],1.02
same,normalized growth,[44],0.89
same,normalized growth,[45],1.02
same,normalized growth,[46],1.03
same,normalized growth,[47],1.02
same,normalized growth,[48],1
same,normalized growth,[49],0.989
same,normalized growth,[50],1.01
same,normalized growth,[51],0.922
same,normalized growth,[52],1.03
same,normalized growth,[53],1.04
same,normalized growth,[54],1.03
same,normalized growth,[55],0.98
same,normalized growth,[56],1.02
same,normalized growth,[57],1.01
same,normalized growth,[58],1.01
same,normalized growth,"locus YLR113W, strain HOG1, stronger effect = lower value",0.926
same,normalized growth,[59],0.982
same,normalized growth,[60],1.04
same,normalized growth,[61],1.01
same,normalized growth,[62],0.936
same,normalized growth,[63],1.02
same,normalized growth,[64],1
same,normalized growth,[65],1.03
same,normalized growth,[66],1.01
same,normalized growth,[67],1
same,normalized growth,[68],1.04
same,normalized growth,[69],1.02
same,normalized growth,[70],1.03
same,normalized growth,[71],1.01
same,normalized growth,[72],1.03
same,normalized growth,[73],1.02
same,normalized growth,[74],0.868
same,normalized growth,[75],1.02
same,normalized growth,[76],1.06
same,normalized growth,[77],1.05
same,normalized growth,[78],1.03
same,normalized growth,[79],1
same,normalized growth,[80],1.02
same,normalized growth,[81],1.04
same,normalized growth,[82],0.995
same,normalized growth,[83],1.02
same,normalized growth,[84],0.953
same,normalized growth,[85],1
same,normalized growth,[86],1.2
same,normalized growth,[87],1.06
same,normalized growth,[88],1
same,normalized growth,[89],1.04
same,normalized growth,[90],1.03
same,normalized growth,[91],1.03
same,normalized growth,[92],0.969

# — PubChem BioAssay AID1159580 (chemical genetic matrix, 2015)
